From the supplement of paper PMC7366291
Where a name gives a salt, the structure may show the parent alone. ± gives the standard deviation of the averaged measurements.

test system: Danio rerio Tg(wt1b:EGFP) embryo, pronephros; assay: pronephric angle neck segment to proximal convoluted tubule (mean of left and right), fold change vs DMSO control; higher = larger pronephric angle; conditions: 25 µM; exposure: 24-48 hpf
In short: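 Every feature is expressed as a fold change relative to the averaged DMSO-treated embryos of the same day. The exposure ran from 24 to 48 hpf at 28.5°C, with dechorionated Tg(wt1b:EGFP) zebrafish embryos in HEPES-buffered E3 containing 0.003% PTU, 0.5% DMSO and 25 μM compound. Dorsal pronephros images taken in agarose-filled 96-well plates were reduced to maximum projections, on which 16 reference points were set by hand in Fiji for a macro to compute distances and angles. Values more than 2 SD from the feature mean were not used.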

| SMILES | pronephric angle neck segment |
| --- | --- |
| CC(=O)CC(c1ccc([N+](=O)[O-])cc1)c1c(O)c2ccccc2oc1=O (stereo not given) [Acenocoumarol] | 1.07 ± 0.076 |
| COC(=O)Nc1nc2cc(Sc3ccccc3)ccc2[nH]1 [Fenbendazole] | 1.8 ± 0.13 |
| O=c1[nH]c(=O)n(C2CCCO2)cc1F (stereo not given) [Tegafur] | 0.991 ± 0.041 |
| CCN1C(=O)NC(c2ccccc2)C1=O (stereo not given) [Ethotoin] | 0.942 ± 0.014 |
| Nc1ccc(S(=O)(=O)c2ccc(N)cc2)cc1 [Dapsone] | 1.14 ± 0.042 |
| Cn1c([N+](=O)[O-])cnc1COC(N)=O [Ronidazole] | 1.02 ± 0.016 |
| Cc1noc(NS(=O)(=O)c2ccc(N)cc2)c1C [Sulfisoxazole] | 0.97 ± 0.044 |
| Nc1ncn(C2OC(CO)C(O)C2O)c(=O)n1 (stereo not given) [Azacytidine-5] | 1.02 ± 0.031 |
| Cc1ccc(S(=O)(=O)NC(=O)NN2CC3CCCC3C2)cc1 (stereo not given) [Gliclazide] | 0.982 ± 0.011 |
| NC[C@H]1O[C@H](O[C@H]2[C@H](O[C@@H]3O[C@H](CO)[C@@H](O)[C@H]3O)[C@@H](O)[C@H](N)C[C@@H]2N)[C@H](N)[C@@H](O)[C@@H]1O [Ribostamycin sulfate salt] | 1.06 ± 0.061 |
| Cc1ccc(S(=O)(=O)NC(=O)NN2CCCCCC2)cc1 [Tolazamide] | 0.972 ± 0.023 |
| CCN(CC)Cc1cc(Nc2ccnc3cc(Cl)ccc23)ccc1O [Amodiaquin dihydrochloride dihydrate] | 0.957 ± 0.016 |
| CS(=O)(=O)c1ccc([C@@H](O)[C@@H](CF)NC(=O)C(Cl)Cl)cc1 [Florfenicol] | 1.01 ± 0.034 |
| C[C@]12C=CC(=O)C=C1CC[C@@H]1[C@@H]2[C@@H](O)C[C@@]2(C)[C@H]1CC[C@]2(O)C(=O)CO [Prednisolone] | 1.04 ± 0.02 |
| COc1cc(N)c(Cl)cc1C(=O)NC1CCN(Cc2ccccc2)CC1 [Clebopride maleate] | 0.912 ± 0.027 |
| NS(=O)(=O)c1cc(Cl)c(Cl)c(S(N)(=O)=O)c1 [Dichlorphenamide] | 0.941 ± 0.041 |
| CCC1NC(=O)c2cc(S(N)(=O)=O)c(Cl)cc2N1 (stereo not given) [Quinethazone] | 1.04 ± 0.027 |
| CC(C)C(=O)Nc1ccc([N+](=O)[O-])c(C(F)(F)F)c1 [Flutamide] | 1.05 ± 0.031 |
| CNCCCC1c2ccccc2C=Cc2ccccc21 [Protriptyline hydrochloride] | 0.973 ± 0.027 |
| COc1ccc(CN2CCN(C(c3ccc(F)cc3)c3ccc(F)cc3)CC2)c(OC)c1OC [Lomerizine hydrochloride] | 0.99 ± 0.019 |

| SMILES | pronephric angle neck segment |
| --- | --- |
| c1ccc2[nH]c(-c3cscn3)nc2c1 [Tiabendazole] | 1.04 ± 0.02 |
| O=C1CN(/N=C/c2ccc([N+](=O)[O-])o2)C(=O)N1 [Nitrofurantoin] | 0.968 ± 0.015 |
| COc1cc2nc(N3CCN(C(=O)c4ccco4)CC3)nc(N)c2cc1OC [Prazosin hydrochloride] | 1.03 ± 0.04 |
| C[C@H](CCC(=O)O)[C@H]1CC[C@H]2[C@@H]3[C@@H](O)C[C@@H]4C[C@H](O)CC[C@]4(C)[C@H]3CC[C@]12C [Urosiol] | 0.965 ± 0.032 |
| CC(C)(Oc1ccc(Cl)cc1)C(=O)O [Clofibric acid] | 1.001 ± 0.0094 |
| CCCc1nc2c(C)cc(-c3nc4ccccc4n3C)cc2n1Cc1ccc(-c2ccccc2C(=O)O)cc1 [Telmisartan] | 1.16 ± 0.046 |
| CN(C)c1ccc(O)c2c1C[C@H]1C[C@H]3[C@H](N(C)C)C(O)=C(C(N)=O)C(=O)[C@@]3(O)C(O)=C1C2=O [Minocycline hydrochloride] | 0.92712 ± 6.2e-05 |
| CCN(CC)C(=O)/C(C#N)=C/c1cc(O)c(O)c([N+](=O)[O-])c1 [Entacapone] | 1.28 ± 0.14 |
| O=C1CN(/N=C/c2ccc(-c3ccc([N+](=O)[O-])cc3)o2)C(=O)N1 [Dantrolene sodium salt] | 1.02 ± 0.016 |
| CN(C)CCC=C1c2ccccc2CCc2ccccc21 [Amitryptiline hydrochloride] | 1.02 ± 0.072 |
| CC(C)(C)NCC(O)c1cc(O)cc(O)c1 (stereo not given) [Terbutaline hemisulfate] | 1.01 ± 0.039 |
| COc1ccccc1OCCNCC(O)COc1cccc2[nH]c3ccccc3c12 (stereo not given) [Carvedilol] | 0.958 ± 0.019 |
| CCN1CC(CCN2CCOCC2)C(c2ccccc2)(c2ccccc2)C1=O (stereo not given) [Doxapram hydrochloride] | 0.9542 ± 0.0079 |
| N=C(N=C(N)N)N1CCOCC1 [Moroxidine hydrochloride] | 0.903 ± 0.039 |
| CCn1nc(C(=O)O)c(=O)c2cc3c(cc21)OCO3 [Cinoxacin] | 1.05 ± 0.1 |
| CCCCc1ccc2[nH]c(NC(=O)OC)nc2c1 [Parbendazole] | 1.81 ± 0.054 |
| CO[C@H]1/C=C/O[C@@]2(C)Oc3c(C)c(O)c4c(c3C2=O)C2=NC3(CCN(CC(C)C)CC3)NC2=C(NC(=O)/C(C)=C\C=C\[C@H](C)[C@H](O)[C@@H](C)[C@@H](O)[C@@H](C)[C@H](OC(C)=O)[C@@H]1C)C4=O [Rifabutin] | 1.06 ± 0.011 |
| C=CC1=C(C(=O)O)N2C(=O)[C@@H](NC(=O)/C(=N\OCC(=O)O)c3csc(N)n3)[C@H]2SC1 [Cefixime] | 1.07 ± 0.1 |
| CC(C)(C)C(=O)OCOC(=O)[C@@H]1N2C(=O)[C@@H](NC(=O)[C@H](N)c3ccccc3)[C@H]2SC1(C)C [Pivampicillin] | 0.9619 ± 0.0073 |
| NNC(=O)c1ccncc1 [Isoniazid] | 0.978 ± 0.02 |
